The labels stand for the following.
B1: PhoQ; a variant is named by its letters at X, in order, P23837 (parent)
chain: MKKLLRLFFPLSLRVRFLLATAAVVLVLSLAYGMVALIGYSVSFDKTTFRLLRGESNLFYTLAKWENNKLHVELPENIDKQSPTMTLIYDENGQLLWAQRDVPWLMKMIQPDWLKSNGFHEIEADVNDTSLLLSGDHSIQQQLQEVREDDDDAEMTHSVAVNVYPATSRMPKLTIVVVDTIPVELKSSYMVWSWFIYVLSANLLLVIPLLWVAAWWSLRPIEALAKEVRELEEHNRELLNPATTRELTSLVRNLNRLLKSERERYDKYRTTLTDLTHSLKTPLXXLQXXLRSLRSEKMSVSDAEPVMLEQISRISQQIGYYLHRASMRGGTLLSRELHPVAPLLDNLTSALNKVYQRKGVNISLDISPEISFVGEQNDFVEVMGNVLDNACKYCLEFVEISARQTDEHLYIVVEDDGPGIPLSKREVIFDRGQRVDTLRPGQGVGLAVAREITEQYEGKIVAGESMLGGARMEVIFGRQHSAPKDE

Whole data set: some 140,000 sequences, median “enrichment ratio after two sorts for PhoP signalling” near 0, cut for the highest 2% near 11. Many of the other results were omitted from the sample, so the highest values are more common in it than they were.

The test covers variants of B1. Briefly: enrichment ratio after two sorts for PhoP signalling (ratio (wild type AVST 3.29)); higher = more functional. The conditions noted are these: with PhoP (E. coli).
As for MRPD, the enrichment ratio is at most 0.25.
As for SKPL, the enrichment ratio is at most 0.25.
Take SKMV: the enrichment ratio amounted to 14.3.
Then SKTA, with 0.276; and SKCI, with 16.6; and SKCS, with 6.51.
Next, SKTS: 3.33; SKCK: at most 0.25; SKCL: 11.8.
Then SKAV, with 4.49; and SKTI, with 14.2.
With SKMI, the enrichment ratio was found to be 4.44.
Then SKKL, with at most 0.25; and VFSR, with at most 0.25.
Turning to FRTG, the enrichment ratio is at most 0.25.
Next, PMFK: at most 0.25; FGSI: at most 0.25; VKKE: at most 0.25.
Regarding PRSV, the enrichment ratio is at most 0.25.
Next, SKMQ: 13.1; SKCY: 16.7; SKKQ: at most 0.25.
Next, SKPY: at most 0.25; SKPI: at most 0.25; SKCA: 11.7.
In the case of SKKI, the enrichment ratio is at most 0.25.
Then SKHP, with at most 0.25; and SKMT, with 10.8.
Then SKCT, with 14.2; and SKCE, with 5.46; and SKAT, with 5.34.
Consider DRIT, for which the enrichment ratio is at most 0.25.
Next, DNWQ: at most 0.25; SKIV: 4.99; SKCV: 12.3.
In the case of SKCF, the enrichment ratio turned out to be 13.8.
For MKCF, the enrichment ratio was at most 0.25.
Then SKHF, with at most 0.25; and SKFW, with at most 0.25; and IRSK, with at most 0.25.
Then GTMP, with at most 0.25; and NADQ, with at most 0.25.
Then QGYQ, with 13.9; and YTYQ, with at most 0.25; and QTYQ, with 4.58.
Take STYQ: the enrichment ratio was at most 0.25.
Next, KSYQ: at most 0.25; QEYQ: 30.4.
Then QPYQ, with at most 0.25.
Next, FFYQ: at most 0.25.
Consider RGYQ, for which the enrichment ratio is at most 0.25.
Next, NGYQ: at most 0.25; TTYQ: 11.4.
With TGYQ, the enrichment ratio came out at 15.9.
Next, DEAF: at most 0.25.
Then WEER, with at most 0.25; and ADHC, with at most 0.25; and NYMN, with at most 0.25.
Consider WKDT, for which the enrichment ratio is at most 0.25.
Next, EGGF: at most 0.25; WIPQ: at most 0.25; TQYD: 3.43.
Then IQYQ, with at most 0.25; and TQYQ, with 27.1.
Next, TGDI: at most 0.25; WKRD: at most 0.25; KGIQ: at most 0.25.
As for PVAG, the enrichment ratio was at most 0.25.
Then TVAA, with 20.7.
Next, PVAA: at most 0.25; NVAN: at most 0.25.
Consider TVAN, for which the enrichment ratio came out at 16.9.
Then NVAG, with at most 0.25.
FVAT: the enrichment ratio is at most 0.25.
Next, FVAA: at most 0.25.
Then TVAG, with 17.8.
Next, TVAT: 16.8.
For the variant SPAN, the enrichment ratio is at most 0.25.
Consider NVAT, for which the enrichment ratio is at most 0.25.
For RYVN, the enrichment ratio was at most 0.25.
Then RYKH, with at most 0.25.
Then MFLN, with at most 0.25; and RRDC, with at most 0.25.
Next, MLNF: at most 0.25; THAN: 13.2; NHAN: at most 0.25.
As to SHAN, the enrichment ratio was at most 0.25.
Next, KCMT: at most 0.25.
TVMT: the enrichment ratio amounted to 12.2.
Next, TVAS: 14.3.
Then FVAS, with at most 0.25; and PVMT, with at most 0.25; and NVAS, with at most 0.25.
Then PEFN, with at most 0.25; and PTTH, with 1.43.
For the variant DIRA, the enrichment ratio was at most 0.25.
Then HQWG, with at most 0.25; and AGSS, with 11.2.
Next, AGSK: 0.857; ADSS: at most 0.25; AQSS: 11.7.
Next, ANSR: at most 0.25; NGSS: at most 0.25.
For AHSS, the enrichment ratio was at most 0.25.
Then AKSS, with 8.3; and ANSS, with 12.7; and LTKW, with at most 0.25.
On to FSPG, for which the enrichment ratio is at most 0.25.
Then VPLL, with at most 0.25; and NLEV, with at most 0.25; and EVYR, with at most 0.25.
Next, QKGY: at most 0.25; NGYC: at most 0.25.
Next, QGYC: 13.7; KAYC: at most 0.25.
Consider YAYC, for which the enrichment ratio is at most 0.25.
Next, TAYC: 11.3; FFYC: at most 0.25.
On to TGYC, for which the enrichment ratio stood at 13.2.
Next, RGYC: at most 0.25; QTYC: 0.887; KTHY: at most 0.25.
Next, GMIR: 1.56; TGTT: 11.2.
As to NPLD, the enrichment ratio is at most 0.25.
With SLDR, the enrichment ratio is at most 0.25.
Next, TAGG: 3.74; VTSS: at most 0.25; YGPF: at most 0.25.
As to MAMI, the enrichment ratio was found to be 8.98.
Next, NEML: 0.665; QEML: at most 0.25.
Then AEML, with 14.4; and WIML, with at most 0.25; and APML, with at most 0.25.
Take ANML: the enrichment ratio turned out to be 13.
Then YWML, with at most 0.25; and PNML, with at most 0.25; and AGML, with 16.1.
Next, TTML: 28.8; NIML: 6.63; HMSC: at most 0.25.
As for RRES, the enrichment ratio is at most 0.25.
Next, YPTI: at most 0.25.
Next, IDRY: at most 0.25; ACRL: at most 0.25.
For WQML, the enrichment ratio is at most 0.25.
THML: the enrichment ratio worked out at 12.8.
Then SQML, with 4.5; and ACML, with 17.8.
Next, NHML: at most 0.25; YHML: at most 0.25; ADML: 21.8.
Next, AQML: 24.2; FDML: at most 0.25.
With ACIL, the enrichment ratio was 10.3.
Then AKML, with 9.72.
Then LQYI, with at most 0.25; and LLQA, with at most 0.25.
Consider YWKI, for which the enrichment ratio was at most 0.25.
Then RIIT, with at most 0.25.
Then VAHN, with at most 0.25.
Turning to PEIM, the enrichment ratio was at most 0.25.
With VACQ, the enrichment ratio was at most 0.25.
With AWDP, the enrichment ratio is at most 0.25.
With AYET, the enrichment ratio was at most 0.25.
Then GVGM, with at most 0.25; and RTSP, with at most 0.25; and PEMC, with at most 0.25.
Next, IARY: at most 0.25; NQML: at most 0.25.
Consider AIML, for which the enrichment ratio is 21.2.
Then ATML, with 11.3.
Turning to IAML, the enrichment ratio is 4.62.
With EQML, the enrichment ratio was at most 0.25.
In the case of KKML, the enrichment ratio is at most 0.25.
Next, YAML: 8.51.
With AHML, the enrichment ratio amounted to 4.34.
Next, VHML: at most 0.25.
With AAML, the enrichment ratio turned out to be 14.7.
Next, TQML: 22.5.
Then AYML, with at most 0.25.
Take NGCN: the enrichment ratio was at most 0.25.
For the variant YSQW, the enrichment ratio was at most 0.25.
Next, TCLD: at most 0.25; PESS: at most 0.25; GTCM: 5.28.
Then GEWM, with at most 0.25; and GGCM, with 9.15; and GNCM, with 11.7.
Then GICK, with 9.7; and RICM, with at most 0.25.
As for GACM, the enrichment ratio amounted to 12.2.
For GECM, the enrichment ratio is 15.3.
Next, GICM: 38.3; GAAM: at most 0.25.
Next, GECK: at most 0.25; GACK: at most 0.25.

The record behind these values is a collection of fitness landscapes (doi:10.1126/science.1257360).
